Assay results from publication PMC4336329 (PLoS ONE, 2015).
Screen size: about 310,000 compounds; about 14,000 (4.5%) showed an effect of 50% or more. Effects have a minus sign here. The sample holds strong results, similar compounds and a random draw of the others, so the mix is not that of the screen.

Biological target: human ether-à-go-go-related gene (hERG) potassium channel (human, UniProt Q12809)
Experiment: primary screen, population patch clamp on CHO cells stably expressing hERG; higher = less effect of the substance
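Also: peak tail current of the secondary pulse compared with the same well before compound.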

Sequence of human ether-à-go-go-related gene (hERG) potassium channel (Q12809 whole entry, looked up): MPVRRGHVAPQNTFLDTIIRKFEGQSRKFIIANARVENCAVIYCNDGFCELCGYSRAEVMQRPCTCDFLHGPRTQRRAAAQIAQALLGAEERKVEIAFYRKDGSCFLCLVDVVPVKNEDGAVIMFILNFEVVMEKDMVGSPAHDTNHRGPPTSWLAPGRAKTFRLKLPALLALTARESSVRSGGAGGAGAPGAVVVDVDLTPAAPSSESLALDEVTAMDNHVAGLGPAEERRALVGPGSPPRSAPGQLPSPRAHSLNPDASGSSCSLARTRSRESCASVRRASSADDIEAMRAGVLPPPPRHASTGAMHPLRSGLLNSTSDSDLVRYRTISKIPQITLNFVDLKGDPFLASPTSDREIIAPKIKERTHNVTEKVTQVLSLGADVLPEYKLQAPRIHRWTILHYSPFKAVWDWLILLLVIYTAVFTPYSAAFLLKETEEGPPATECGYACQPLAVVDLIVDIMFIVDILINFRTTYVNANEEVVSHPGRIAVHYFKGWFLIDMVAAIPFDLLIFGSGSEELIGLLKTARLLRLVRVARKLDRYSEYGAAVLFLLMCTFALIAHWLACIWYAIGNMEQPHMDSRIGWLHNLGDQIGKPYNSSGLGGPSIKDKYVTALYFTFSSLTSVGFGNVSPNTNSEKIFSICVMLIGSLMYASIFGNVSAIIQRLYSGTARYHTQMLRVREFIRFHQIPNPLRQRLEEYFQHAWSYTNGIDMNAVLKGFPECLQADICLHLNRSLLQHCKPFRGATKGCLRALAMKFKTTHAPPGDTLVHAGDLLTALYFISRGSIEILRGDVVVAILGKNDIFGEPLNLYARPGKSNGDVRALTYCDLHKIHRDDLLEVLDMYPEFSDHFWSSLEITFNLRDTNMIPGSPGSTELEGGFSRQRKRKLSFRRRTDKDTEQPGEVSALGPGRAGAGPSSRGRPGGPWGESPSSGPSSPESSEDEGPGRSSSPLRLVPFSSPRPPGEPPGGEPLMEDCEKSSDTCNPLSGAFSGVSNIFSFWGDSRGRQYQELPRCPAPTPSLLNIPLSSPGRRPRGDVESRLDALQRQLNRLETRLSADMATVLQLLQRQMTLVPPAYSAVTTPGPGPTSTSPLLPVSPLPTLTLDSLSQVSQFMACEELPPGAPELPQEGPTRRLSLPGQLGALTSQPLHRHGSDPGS

SMILES | hERG current change (%, negative = inhibition) at 10uM
CCOC(=O)c1sc2nc(C)nc(NC3CCC(O)CC3)c2c1C (stereo not shown) | 2.9%
COC(=O)c1ccc(N2CCCCC2)c(NC(=O)c2ccco2)c1 | -45.8%
COCCCn1c(C(=O)NC2CCCCC2C)cc2c(=O)n3cccc(C)c3nc21 (stereo not shown) | -12%
O=C(Nc1cc(Cl)ccc1Oc1ccccc1)c1ccc(F)cc1 | -14.1%
COc1ccccc1N1CCN(C(=O)CSc2nnc3n2C(C)(C)Cc2ccccc2-3)CC1 | -37.4%
Cc1ccc(C)c(NC(=O)CSc2nnc(CCNC(=O)OC(C)(C)C)o2)c1 | -12.3%
Cc1ccc(S(=O)(=O)N(C)C)cc1NC(=O)CN1C(=O)NC(Cc2ccccc2)C1=O (stereo not shown) | 8.61%
CN1CCc2c1nc1ccccc1c2NC(=O)CN1CCCC1 | -1.61%
N#CCCN1CCN(C2=NC(=O)/C(=C\c3cccs3)S2)CC1 | -52.4%
O=C(NCc1cccnc1)C1CCCCN1S(=O)(=O)c1ccc(F)cc1 (stereo not shown) | -20.9%
CCOc1ccccc1NC(=O)CN1C(=O)C(=O)N(Cc2ccco2)C1=O | 8.17%
Cc1cccc(C)c1OCc1cc(C(=O)N(Cc2nccn2C)C(C)C)no1 | -5.91%
COc1ccc(C2CC(c3ccc(F)cc3)n3nc(NC(=O)c4ccco4)nc3N2)cc1 (stereo not shown) | -60.3%
CCOC(=O)C1(Cc2cccc(OC)c2)CCN(Cc2cccnc2)CC1 | -16.4%
Cn1cnc(S(=O)(=O)Nc2ccccc2C(=O)NCC2CC2)c1 | 13.7%
COc1ccccc1-c1ccc(=O)n(CC(=O)NC(C)(C)C)n1 | 14%
COc1ccc(S(=O)(=O)N2CCOC2CNC(=O)C(=O)NCc2ccncc2)cc1 (stereo not shown) | 3.26%
Nc1nc2ccc([N+](=O)[O-])cc2[nH]1 | 20.6%
O=C(NCc1nc(-c2ccc(C(F)(F)F)cc2)no1)c1cccs1 | 5.51%
CC(Oc1ccccc1)C(=O)N1CCC2(CC1)Oc1ccc(Cl)cc1C(=O)C21CC(c2ccccc2)=NO1 (stereo not shown) | 7.46%

SMILES | hERG current change (%, negative = inhibition) at 10uM
CCN(CC)CCn1c(NCc2nc3ccccc3n2Cc2ccccc2)nc2ccccc21 | -2.44%
Cn1c(O)c(C=Nc2ccccc2Sc2ccccc2)c(=O)n(C)c1=O | 16.4%
CC(C)c1ccc(-c2c(NCCc3ccccc3)c(=O)c2=O)cc1 | 22.1%
CCC(C)(C)n1nnnc1C(C(C)C)N(Cc1cccnc1)Cc1ccco1 (stereo not shown) | -2.92%
O=C(CNC(=O)c1cccs1)N/N=C/c1cccc(Cl)c1 | -5.74%
CC1(C)CC(C(CCN(Cc2ccccc2)C(=O)c2ccco2)c2ccc(F)cc2)CCO1 (stereo not shown) | -10.4%
O=C(CCn1c(=O)oc2ccccc21)Nc1ccc(C(=O)O)cc1 | -45%
COc1ccccc1N1C(=O)CC(N2CCN(c3ccc([N+](=O)[O-])cc3)CC2)C1=O (stereo not shown) | -68.6%
COc1ccccc1CN1CCN(C(=O)COc2ccc3ccccc3c2)CC1 | -36%
CC(Nc1ccc(Cl)cc1)C(=O)NN (stereo not shown) | -5.86%
O=C(Cc1ccc(Cl)cc1)NCCN1CCN(C(=O)Cc2ccc(Cl)cc2)CC1 | -53.4%
C=CCSc1nc(=O)n2ccc(C)cc2n1 | -22.9%
COc1ccc(C(C(=O)NC2CCCCC2)N(C(=O)c2snc(C(N)=O)c2N)c2ccc(OC)cc2OC)cc1 (stereo not shown) | 9.37%
O=C(c1cccs1)N1CCCC(c2nc(-c3ccc(F)cc3)no2)C1 (stereo not shown) | -51.7%
COc1ccc(C)cc1S(=O)(=O)NCCc1ccccc1 | -28.3%
CCNC(=O)c1cc2c(=O)n3cccc(C)c3nc2n(CCc2ccccc2)c1=N | -80.3%
O=C(NCCC(=O)N(CCc1ccccc1)Cc1ccccc1)c1ccc(Br)cc1 | -44.9%
Br.Cc1cc(C)cc(OCC(=O)NN2Cc3ccccc3C2=N)c1 | -11.6%
CCOCCCNC(=S)Nc1cc(C)cc(C)c1 | 11%
CC(C)N(C(=O)Cn1cnc2cc([N+](=O)[O-])ccc2c1=O)C(C)C | 7.76%
